Rows were chosen to be rich in hits. Some 2.5% of all compounds tested hit in one or more screens of this group.
ULK1 primary: human ULK1 kinase inhibition, primary screen; O75385; AlphaScreen Atg13 phosphorylation by ULK1, luminescence; inhibition, % at 5.96 µM; 1.9% of 30,000 active; AID 1259251; in the data active = inhibition above about 43%
Target sequence (O75385 whole entry, looked up): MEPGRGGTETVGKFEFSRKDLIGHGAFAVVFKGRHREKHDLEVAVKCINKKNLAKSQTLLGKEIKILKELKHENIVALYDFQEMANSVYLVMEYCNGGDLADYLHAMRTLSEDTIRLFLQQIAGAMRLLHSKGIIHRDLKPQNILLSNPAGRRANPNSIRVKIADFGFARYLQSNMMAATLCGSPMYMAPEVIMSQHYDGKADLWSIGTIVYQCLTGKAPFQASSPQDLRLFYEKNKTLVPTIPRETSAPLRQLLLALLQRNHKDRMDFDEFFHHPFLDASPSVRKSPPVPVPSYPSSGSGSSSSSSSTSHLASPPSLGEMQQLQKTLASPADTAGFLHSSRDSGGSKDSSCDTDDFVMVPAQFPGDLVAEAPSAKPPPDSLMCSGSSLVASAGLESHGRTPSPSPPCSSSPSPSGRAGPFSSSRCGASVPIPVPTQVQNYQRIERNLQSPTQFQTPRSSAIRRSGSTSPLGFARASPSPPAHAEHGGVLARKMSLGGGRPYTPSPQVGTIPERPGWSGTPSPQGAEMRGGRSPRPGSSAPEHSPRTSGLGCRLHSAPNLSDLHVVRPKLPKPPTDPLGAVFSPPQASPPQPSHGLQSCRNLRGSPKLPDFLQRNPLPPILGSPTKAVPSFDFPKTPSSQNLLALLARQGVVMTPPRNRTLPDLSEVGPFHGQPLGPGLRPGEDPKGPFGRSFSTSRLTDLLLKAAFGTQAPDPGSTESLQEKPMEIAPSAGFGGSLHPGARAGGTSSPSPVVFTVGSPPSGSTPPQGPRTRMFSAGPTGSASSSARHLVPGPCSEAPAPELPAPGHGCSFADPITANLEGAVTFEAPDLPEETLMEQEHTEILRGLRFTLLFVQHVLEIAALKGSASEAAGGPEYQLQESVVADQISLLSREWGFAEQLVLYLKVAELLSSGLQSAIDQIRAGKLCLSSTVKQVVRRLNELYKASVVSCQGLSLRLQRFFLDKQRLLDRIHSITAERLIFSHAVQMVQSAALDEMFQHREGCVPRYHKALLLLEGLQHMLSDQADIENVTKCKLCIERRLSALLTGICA
ASK1 inh: inhibitors of human ASK1 kinase; AlphaScreen MKK6 phosphorylation by ASK1, luminescence; Q99683; inhibition, % at 7.44 µM; 0.99% of 22,000 active; AID 1159602; in the data active = inhibition above about 35%
AlphaScreen intf: interferes with AlphaScreen TruHits signal in ASK1 counter-screen | shares compounds with ASK1 inh | AlphaScreen TruHits beads, signal interference counterscreen | IC50, µM | 20% of 220 active | AID 1159604;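 active = IC50 of 10 µM or lower in the counterscreen; inactive = IC50 above 10 µM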;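 also: loss of AlphaScreen light from TruHits beads alone with no ASK1 enzyme present; potency of signal reduction so a low IC50 flags an assay artifact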
Of the large screens only hits and unclear results are named; the others gave an inactive call (follow-up assays come after a bar, where shown).

CC(C)n1cnc2c(NC3CC3)nc(Nc3ccc(N4CCOCC4)cc3)nc21	none
O=C(Nc1ccc2[nH]ncc2c1)c1ccc(N2CCOCC2)nc1	none
c1cc(-c2nccs2)c2nc(Nc3ccc(-n4cnc(N5CCOCC5)n4)cc3)ncc2c1	none
Cc1cc(NC2CCN(Cc3ccccc3)CC2)nc(Nc2ccc(N3CCOCC3)cc2)n1	ASK1 inh 40 | AlphaScreen intf inactive
Cc1ncn(-c2ccc(Nc3ncc4cccc(-c5cncnc5)c4n3)cc2)n1	none
Cc1cnc(NCc2cccnc2)nc1Nc1ccc2c(c1)OCO2	none
CC(C)n1cnc2c(NCc3cccc(C(F)(F)F)c3)nc(-c3ccc(C(=O)N4CCN(C)CC4)cc3)nc21	none
CC(C)[C@H](O)C(=O)N[C@H]1CC[C@H](C(=O)Nc2ccc3[nH]ncc3c2)C1	none
COc1ccc(CCNC(=O)c2cccc(N3CCN(Cc4ccc5c(c4)OCO5)CC3)n2)cc1	none
COc1cc(Nc2cc(C)nc(-c3ccc(C(=O)NC4CC4)cc3)n2)cc(OC)c1OC	none
CC(C)n1cnc2c(NCc3cccnc3)nc(Nc3ccncc3)nc21	none
Cc1cccc(Nc2ccc3c(cnn3-c3cccc(C(=O)NCCN4CCN(CC5CC5)CC4)c3)c2)c1Cl	ASK1 inh 36 | AlphaScreen intf inactive
c1ccc(Nc2ccnc(-c3csc4ccccc34)n2)cc1	none
COc1cc(Nc2cc(C)nc(Nc3cc(OC)c(OC)c(OC)c3)n2)cc(OC)c1OC	none
Cc1cnc(Nc2cnccn2)nc1NCCO	none
COc1cc2nc(Nc3ccc(N4CCOCC4)cc3)nc(Nc3ccc4c(c3)OCO4)c2cc1OC	ASK1 inh 54.0 | AlphaScreen intf 4.84
CC(C)n1c(-c2ccc(C(N)=O)cc2)nc2c(Nc3ccc(Oc4ccccc4)cc3)ncnc21	ASK1 inh 37 | AlphaScreen intf inactive
COc1ccc(-c2nc3ncnc(NCCN(C(C)C)C(C)C)c3[nH]2)cc1	none
Cc1cc(NCCO)nc(Nc2cccc(N(C)C)c2)n1	none
CC(C)n1cnc2c(NC3CC3)nc(N3CCN(c4ccccn4)CC3)nc21	ASK1 inh 43 | AlphaScreen intf inactive
COc1cc2nc(-c3ccc(N4CCOCC4)nc3)nc(Nc3cc(OC)c(OC)c(OC)c3)c2cc1OC	none
O=C(Nc1ccc2[nH]ncc2c1)c1cc(OC2CCN(Cc3ccccc3)CC2)ccn1	none
COc1cc2nc(Nc3ccc(-n4ccnc4)cc3)nc(Nc3ccc4c(c3)OCO4)c2cc1OC	ASK1 inh 49.0 | AlphaScreen intf inactive
CC(=O)Oc1c(C)c(C)c2c(c1C)CCC(C)(CCCC(C)CCCC(C)CCCC(C)C)O2 (stereo not given)	none (no result: ASK1 inh)
COc1ccc(-c2nc3ncnc(Nc4cc(OC)c(OC)c(OC)c4)c3[nH]2)cn1	ASK1 inh 45 | AlphaScreen intf inactive
Cc1cc(NCCOc2ccccc2)nc(Nc2cccc(N(C)C)c2)n1	ASK1 inh 57 | AlphaScreen intf 6
O=C(NCCCN1CCCC1=O)C1CCN(c2ccc(Nc3ccccc3)nn2)CC1	none
Fc1ccc(-c2[nH]ncc2-c2ncccn2)cc1	none
CN(C)C(=O)c1ncccc1Nc1cc(Nc2ccc3c(c2)CC(=O)N3)ncc1C(F)(F)F	none
CCCNc1nc(Nc2ccc(N3CCOCC3)cc2)nc2c1ncn2CCN1CCCC1=O	none
c1ccc(-n2cnc3c(NCc4cccnc4)nc(Nc4cccnc4)nc32)cc1	none
COc1ccc(CNc2nc(Nc3ccc(OC)cc3)nc3c2ncn3C(C)C)cc1	none
N[C@H]1CC[C@@H](C(=O)Nc2cccc3cnccc23)C1	none
CCCNc1nc(N2CCN(c3ccccn3)CC2)nc2c1ncn2C(C)C	none
O=C(c1cc2nc(-c3ccco3)cc(C(F)(F)F)n2n1)N1CCCCC1	none (no result: ASK1 inh)
Cc1noc(C)c1-c1nc(NCCOc2ccccc2)c2ncn(CCN3CCCC3=O)c2n1	none
Cc1nc(C)n(-c2ccc(Nc3nccc(-c4cccc(-n5nccn5)c4)n3)cc2)n1	ASK1 inh 39.2 | AlphaScreen intf inactive
Cc1cccc(Nc2ccc3c(cnn3-c3cccc(C(=O)NCCN4CCNCC4)c3)c2)c1Cl	ASK1 inh 43 | AlphaScreen intf inactive
Cn1c(Nc2cc(Nc3ccc4c(c3)OCO4)ncn2)nc2ccccc21	none
COc1cc(NC(=O)c2cccc(-c3cc(CC(=O)Nc4ccccc4Cl)[nH]n3)c2)cc(OC)c1OC	none
COc1c(-c2cnn(C)c2)ccc2cnc(Nc3ccc(-n4cnc(N5CCOCC5)n4)cc3)nc12	ULK1 primary 83, ASK1 inh 42 | AlphaScreen intf inactive
